Screens (PubChem BioAssay)
Rows were chosen to be rich in hits. Some 2.2% of all compounds tested hit in one or more screens of this group.
PLCg1 inh: inhibitors of human phospholipase C gamma1. hit rate 0.84% among 370,000. purified PLC-gamma1, fluorogenic substrate, fluorescence. inhibition, % at 12.2 µM; in the data active = inhibition above about 9.5%
H9c2 protect: modulators protecting cardiomyocytes from myocardial damage; H9c2 cardiomyocytes, H2O2 injury protection, ATPLite, 2 h; protection from H2O2 cell death, % at 20 µM; hit rate 0.63% among 360,000; AID 588492;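 active = compounds giving at least 50% protection of heart cells from peroxide-induced death in the single-dose screen, raw or plate-pattern-corrected value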;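 also: 0% = DMSO wells with peroxide and 100% = DMSO wells without peroxide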
PLC-beta3 inh: inhibitors of human phospholipase C beta3 | Q01970 | Purified PLC-beta3, fluorogenic substrate, fluorescence | inhibition, % at 12.2 µM | hit rate 0.18% among 370,000 | AID 720704;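 also: 0% = median of compound wells on plate and 100% = full blocker control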
FAS TE block: inhibitors of human fatty acid synthase thioesterase domain; P49327; recombinant FAS-TE, OMFH fluorogenic substrate, fluorescence endpoint; AID 602261; inhibition, % at 15 µM; hit rate 0.67% among 360,000;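 active = compounds whose normalised, plate-corrected inhibition of enzyme fluorescence in the single-dose primary screen is 50% or more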;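 also: 0% = DMSO with enzyme and 100% = substrate without enzyme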
PLCgamma1 ctr: PLC-gamma1 inhibition, counter-screen for PLC-beta3 hits. shares compounds with PLCg1 inh. purified PLC-gamma1, fluorogenic substrate, fluorescence. inhibition, % at 12.3 µM. hit rate 3.1% among 3,300. AID 743258; in the data active = inhibition above about 9.5%
PLCbeta3 conf: confirmation of human PLC-beta3 inhibitors. inhibition, % at 12.3 µM. shares compounds with PLCg1 inh. purified PLC-beta3, fluorogenic substrate fluorescence. hit rate 1% among 3,300
An asterisk follows results filed as active; . = no result given. Rule as the data show it, unless noted: active = inhibition above about 11%; inactive = the rest.

SMILES | PLCg1 inh | H9c2 protect | PLC-beta3 inh | FAS TE block | PLCgamma1 ctr | PLCbeta3 conf
COc1ccc(OCC(=O)NC2CCCCCCC2)cc1 | 11* | 0 | -4 | 1 | -3 | -2
O=[N+]([O-])c1ccc(CSc2ccc(S(=O)(=O)N3CCCCC3)cn2)cc1 | -1 | 1 | 1 | 43 | . | .
Cc1ccc(CNC(=O)O[C@H]2CC[C@@]34CCCN3C(=O)CCC[C@H]4C2)cc1 | 2 | . | 3 | . | . | .
O=S1(=O)CC(N2CCC(c3ccccc3)CC2)CN1Cc1cn(Cc2ccc(C(F)(F)F)cc2)nn1 (stereo unspecified) | -2 | . | -1 | . | . | .
CC(NCc1ccc(OCc2ccc(Cl)cc2)cc1)C(O)c1ccccc1 (stereo unspecified) | 19* | -31 | -4 | 16 | 2 | -2
COC(=O)N[C@H]1CC=C[C@@H]1Cc1cccc(Oc2ccccc2)c1 | -1 | . | -5 | . | . | .
CC(C)(C)NC(=O)CSc1nc(N)c(NC(=O)c2ccccc2F)c(=O)[nH]1 | 6 | -5 | 12* | -4 | -3 | 1
FC(F)(F)c1ccccc1N/N=C/c1cccnc1 | 10* | -5 | -3 | 6 | 1 | -2
C=CCNC(=O)N1C2=NC(C(=O)OC)=C(C(=O)OC)[C@@H]3N(Cc4ccccc4)c4ccccc4[C@]23C[C@H]1C(=O)OC | -1 | -1 | 0 | 6 | . | .
CCC(C)NC(=O)C1(O)c2ccccc2NC(=O)N1c1ccc(C)c(C)c1 (stereo unspecified) | 11* | 2 | 7 | -8 | -7 | -19
S=C(Nc1ccccc1)c1ccccn1 | 11* | -19 | 12* | 1 | -4 | 0
O=C(COC(=O)C1=COCCO1)Nc1ccccc1Oc1ccccc1 | 4 | 5 | 11* | -2 | -2 | 1
COc1ccc2ccccc2c1C1CC(=O)N2CN(C)CSC2=C1C#N (stereo unspecified) | 11* | 3 | 4 | 0 | -8 | -9
CC(C)(C)CNC(=O)c1cc2c(Br)ccc(Br)c2nc1N | -16 | . | -18 | 4 | . | .
COc1ccc(OCCOc2ccc(S(=O)(=O)N3CCCC3)cc2[N+](=O)[O-])cc1 | -6 | -6 | -5 | -100 | . | .
C=CCN1C/C(=C/c2ccccc2)N2C(=O)CC(c3ccccc3)N=C12 (stereo unspecified) | -2 | . | -16 | . | . | .
Cc1ccc(S(=O)(=O)N(CC(=O)N/N=C/c2ccco2)c2cc(Cl)cc(Cl)c2)cc1 | 0 | -17 | -1 | 40 | . | .
Cc1ccc(-n2nnnc2SCC(=O)c2c(N)n(CC(C)C)c(=O)n(C)c2=O)cc1 | 11* | -6 | 3 | -6 | -5 | 1
COc1cc(F)c(S(=O)(=O)N2CCCN(S(=O)(=O)c3cccc(N)c3)CC2)c(F)c1 | -1 | . | 0 | . | . | .
COC(=O)N[C@H](C(=O)N[C@@H](Cc1ccccc1)[C@@H](O)CN(Cc1ccc(-c2ccccn2)cc1)NC(=O)[C@@H](NC(=O)OC)C(C)(C)C)C(C)(C)C | 15* | . | 11* | . | -6 | -5
CCOC1=C2CN(S(=O)(=O)c3ccc(C)cc3)C(c3cccc(Cl)c3)CC2N(S(=O)(=O)c2ccc(Cl)cc2)C(c2ccccc2)C1 (stereo unspecified) | 3 | . | 3 | . | . | .
Cc1sc2ccccc2c1CNC[C@H]1O[C@@H](n2cnc(C(N)=O)n2)[C@H](O)[C@@H]1O | 9.8* | 4 | 3 | -11 | -4 | -3
CC(C)N(C(=S)Nc1ccc(S(=O)(=O)N2CCOCC2)cc1)c1ccccc1 | -3 | 6 | 2 | 1 | . | .
CCC(C)[C@H](NC(=O)Nc1cccc(Br)c1)C(=O)OC (stereo partly specified) | 13* | 3 | 9 | -2 | -6 | -1
O=C(Nc1ccccc1Cl)c1ccc(-n2cccn2)c([N+](=O)[O-])c1 | 11* | 0 | -3 | 0 | -4 | 0
SMILES | PLCg1 inh | H9c2 protect | PLC-beta3 inh | FAS TE block | PLCgamma1 ctr | PLCbeta3 conf
CC(=O)N1CCN(C(=O)CN2C(=O)CC(C)(C)S(=O)(=O)c3ccccc32)CC1 | 6 | . | 1 | . | . | .
COc1ccc(NC(=O)C2CCCN(S(=O)(=O)c3ccc(C)cc3)C2)cc1OC (stereo unspecified) | 2 | -1 | -1 | 11 | . | .
CCOc1ccc(-n2c(SCC(=O)Nc3ccc4c(c3)OCO4)nc3c(c2=O)SCC3)cc1 | -1 | -3 | 3 | 1 | . | .
Cc1[nH]n(-c2ccccc2)c(=O)c1C(c1ccc(C(=O)O)cc1)c1c(C)[nH]n(-c2ccccc2)c1=O | 26* | 1 | 8 | -9 | -11 | -5
O=C(/C=C/c1cccc([N+](=O)[O-])c1)N1CC[C@@]2(O)CCCC[C@H]2C1 | 10* | -1 | 2 | 6 | 0 | -2
O=C(CNC(=O)OCc1ccccc1)NC1CCCCCCC1 | 10* | -1 | 7 | -3 | -1 | 2
O=C(Nc1ccccc1)N1c2ccccc2SC1c1ccco1 (stereo unspecified) | 3 | . | 0 | . | . | .
CCc1ccc(NC(=O)c2nc(S(=O)(=O)Cc3ccccc3)ncc2Cl)cc1 | 0 | -16 | -9 | 49 | . | .
